Screening data as filed in PubChem BioAssay.
Hits are enriched below; roughly 3.5% of the tested compounds scored in any of these assays.
MITF inh: MITF inhibitors, primary screen, biochemical, AlphaScreen, human; inhibition, % at 2.6 µM; 650,000 tested, 0.91% active; AID 1259374, 2018; AlphaScreen MITF homodimerization, bead proximity signal; Microphthalmia-associated transcription factor (Homo sapiens), O75030; in the data active = inhibition above about 50%
GPR151 activ: activators of human GPR151, primary screen, cell-based, PathHunter beta-arrestin, luminescence. 650,000 tested, 1% active. activation, % at 11.2 µM. G-protein coupled receptor 151 (Homo sapiens), Q8TDV0. PathHunter beta-arrestin GPR151 cells; in the data active = activation above about 4.9%
FBW7 act: FBW7 E3 ligase activators, primary screen, biochemical, AlphaScreen, human | F-box/WD repeat-containing protein 7 (Homo sapiens), Q969H0 | AlphaScreen FBW7–phospho-cyclin E peptide binding, activator screen | normalized activity (activation), % at 26.1 µM | 650,000 tested, 0.13% active; in the data active = normalized activity above about 1.9%;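 also: purified mutant Fbw7 with reduced substrate affinity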
Target sequence (Q969H0 whole entry, looked up): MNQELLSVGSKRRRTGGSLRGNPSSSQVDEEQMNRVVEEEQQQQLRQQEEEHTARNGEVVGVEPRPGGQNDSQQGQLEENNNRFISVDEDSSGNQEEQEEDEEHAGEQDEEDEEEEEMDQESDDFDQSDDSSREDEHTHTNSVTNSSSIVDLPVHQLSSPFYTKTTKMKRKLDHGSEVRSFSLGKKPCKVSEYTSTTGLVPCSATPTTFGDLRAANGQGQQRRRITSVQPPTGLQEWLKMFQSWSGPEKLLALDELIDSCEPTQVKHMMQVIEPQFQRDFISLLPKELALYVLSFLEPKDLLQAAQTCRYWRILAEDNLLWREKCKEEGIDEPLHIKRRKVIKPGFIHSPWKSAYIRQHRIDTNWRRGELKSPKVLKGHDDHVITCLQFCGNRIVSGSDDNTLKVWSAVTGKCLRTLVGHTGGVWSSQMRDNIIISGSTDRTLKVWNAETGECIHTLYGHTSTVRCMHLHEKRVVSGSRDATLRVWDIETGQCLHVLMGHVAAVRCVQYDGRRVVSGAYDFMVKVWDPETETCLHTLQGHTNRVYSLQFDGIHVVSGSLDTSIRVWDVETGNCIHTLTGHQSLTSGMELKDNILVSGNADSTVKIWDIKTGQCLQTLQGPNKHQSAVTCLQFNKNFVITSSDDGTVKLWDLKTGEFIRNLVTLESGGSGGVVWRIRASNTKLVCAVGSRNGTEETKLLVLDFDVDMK
TEAD-YAP block: TEAD-YAP interaction inhibition, primary screen, TEAD-YAP interaction inhibitor project, luminescence, HEK-TIYL cells; TEAD-Gal4/YAP UAS-luciferase luminescence; 640,000 tested, 1.4% active; inhibition, % at 9.12 µM; AID 1259422, 2018; in the data active = inhibition above about 32%
GPR151 confirm: GPR151 activators, triplicate retest, confirmation, cell-based, PathHunter beta-arrestin, luminescence; shares compounds with GPR151 activ; GPR151 PathHunter beta-arrestin cells, 90 min; % of EA-reagent control over plate median; activation, % at 11.2 µM; 6,700 tested, under 10 active;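 active = mean percent activation across replicates above the confirmation screen cutoff of 4.91%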
GPR119 counter: GPR119 activators in beta-arrestin cells, counter-screen for GPR151 activator project, cell-based, PathHunter beta-arrestin, luminescence, triplicate; shares compounds with GPR151 activ; 90 min; 0 = compound-well median, 100 = enzyme-acceptor control; activation, % at 11.2 µM; 6,700 tested, 0.3% active; AID 1508611, 2020;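 active = mean percent activation in the counterscreen above 29.09%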;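 also: counterscreen on off-target GPR119 to flag nonselective hits from the GPR151 activator screen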
Numbers stand for hits; – = inactive; · = not tested or not shown; ! = repeats disagree.

SMILES	MITF inh	GPR151 activ	FBW7 act	TEAD-YAP block	GPR151 confirm	GPR119 counter
O=C(CN1CCCCC1)N/N=C/c1ccccc1O	–	5.8	–	–	–	–
CCN(CC)C(=O)CN1Cc2ccccc2C1=O	–	–	–	–	·	·
CS(=O)(=O)N(Cc1ccco1)C1CCN(CCc2cccs2)CC1	–	–	–	–	·	·
OC1CCN(C2CCN(c3nncc(-c4ccc(C(F)(F)F)cc4)n3)CC2)CC1	–	7.3	–	–	–	–
CCOC(=O)Cn1nc(C)c2c1CC1C2C1(C)C (stereo not given)	–	–	–	–	·	·
COc1cc(/C=N/Nc2ncnc3nc[nH]c23)cc(OC)c1OC	–	–	–	–	·	·
CCCCN1CCN(c2ccc(C(F)(F)F)cn2)C1=O	–	–	–	–	·	·
COc1ccccc1Oc1ccc(N2C(=O)c3cccc([N+](=O)[O-])c3C2=O)cc1	–	8.4	–	–	–	–
NC(=O)/C(=C\c1ccccc1F)NC(=O)c1ccccc1	–	–	–	–	·	·
CCN1CCN(C(=S)Nc2cccc(Cl)c2)CC1	–	5.8	–	–	–	–
CCOc1ccccc1C1CC(c2cccc(NS(C)(=O)=O)c2)=NN1S(C)(=O)=O (stereo not given)	–	–	–	–	·	·
Cc1ccc([N+](=O)[O-])c(OCCOCCN2CCc3ccccc3C2)c1	–	5.7	–	–	–	–
CCCCNC(=O)Cc1cn(C)c2ccccc12	–	5.1	–	–	–	–
NS(=O)(=O)c1ccc(CNC(=O)Nc2ccc(Br)cc2Cl)cc1	–	8.7	–	–	–	–
C/C(=N\NC(=O)c1cccc(Cl)c1)C1CC1	–	8.9	–	–	–	–
CCc1ccc(N(C(=O)c2csnn2)C(C(=O)NC(C)(C)CC)c2ccncc2)cc1 (stereo not given)	–	22	–	–	–	–
NS(=O)(=O)c1ccc(N/N=C2\CCc3ccccc32)c([N+](=O)[O-])c1	–	7.5	–	–	–	–
O=S(=O)(c1ccc(S(=O)(=O)n2cnc3ccccc32)cc1)N1CCCC1	–	6.0	–	–	–	–
COc1cccc(N2CC(C(=O)NCCc3ccsc3)CC2=O)c1 (stereo not given)	–	5.5	–	–	–	–
CC(C)(Cc1ccc(O)cc1)NC(=O)SCc1ccccc1	–	–	–	–	·	·
COc1ccc2c(c1)c(C(=O)O)c(C)n2CCc1ccc(OC)c(OC)c1	–	5.6	–	–	–	–
COC(=O)C1=C(C)N(Cc2ccccc2)C(=O)N[C@H]1c1cccc(C(F)(F)F)c1	–	8.6	–	·	–	–
CC(=O)Cn1c(=O)c2c(nc3n(-c4ccccc4C)c(C)c(C)n23)n(C)c1=O	–	5.5	–	–	–	–
CCOc1cc(-c2nc3sc4c(c3c(=O)[nH]2)CCCC4)ccc1OCc1ccccc1F	–	5.5	–	–	–	–
CCCNC(=O)c1cnc(Nc2nccc3ccccc23)s1	–	–	–	–	·	·
SMILES	MITF inh	GPR151 activ	FBW7 act	TEAD-YAP block	GPR151 confirm	GPR119 counter
CCOC(=O)CN1C(=O)N[C@@H](c2cccc(C(F)(F)F)c2)C(C(C)=O)=C1C	–	10.0	–	·	–	–
COC(=O)c1ccccc1OCCCOc1ccc(C)cc1OC	–	–	–	–	·	·
COC(=O)c1c(NC(=O)c2ccc(S(=O)(=O)N3CCCC(C)C3)cc2)sc2c1CCN(C(C)C)C2 (stereo not given)	–	–	–	–	·	·
COC(=O)Cc1c(C)c2ccc(OCC(=O)OC(C)(C)C)c(C)c2oc1=O	–	–	–	–	·	·
COc1cc(C2/C(=C(/O)c3ccc(Cl)cc3)C(=O)C(=O)N2CCO)ccc1O (stereo not given)	–	–	–	–	·	·
COc1ccc(C(=O)COc2ccc([N+](=O)[O-])cc2)cc1Br	–	–	–	–	·	·
COc1cc(OC)cc(-c2nnc(SCc3ccccc3)o2)c1	–	–	–	–	·	·
O=C1N/C(=C\c2ccccc2OCc2ccccc2)C(=O)N1Cc1ccc(Cl)cc1	–	–	–	–	·	·
CN(C)CCCN1C(=O)C(=O)/C(=C(\O)c2ccccc2)C1c1ccncc1 (stereo not given)	–	–	–	–	·	·
CCC(CC)CN1CCc2nnc(CCNC(=O)COc3ccccc3)n2CC1	–	5.1	–	–	–	–
CCN(CC)C(=O)C1CCCN(c2cc(C(=O)NCCN(C(C)C)C(C)C)ccn2)C1 (stereo not given)	–	6.2	–	–	–	–
CCCCn1c(=NC(=O)c2cccc(Cl)c2)c(C(=O)OCC)cc2c(=O)n3ccccc3nc21	–	–	–	–	·	·
COCCNc1c(-c2ccc(OC)c(O)c2)nc2cnccn12	–	–	–	–	·	·
Nc1nc(NCc2cccc(C(F)(F)F)c2)cc(Nc2ccncc2)n1	–	4.9	–	–	–	–
COc1cccc(-c2cc(C(F)(F)F)n3nc(C(=O)Nc4c(C#N)cnn4C)cc3n2)c1	–	–	–	–	·	·
CC(C)NC(=O)c1ccc(COCC(F)(F)F)cc1	–	–	–	–	·	·
COC(=O)c1cccc(NC(=O)c2cccc(Br)c2)c1C	–	15	–	–	–	–
CN(C)CCNC(=S)Nc1ccc(C(=O)O)cc1	–	10	–	–	–	–
CC(=O)c1cccc(NC(=O)Nc2ccccc2)c1	–	–	–	–	·	·
COc1ccc2c(c1)NC1(CCCN(CCN3C(=O)c4ccccc4C3=O)C1)c1cccn1-2 (stereo not given)	–	5.4	–	–	–	–
Cc1ccc(-c2c(N3CCCCC3)c(=O)c2=O)cc1	–	6.8	–	–	–	–
CCc1cccc(NC(=O)/C=C/C(=O)O)c1	–	5.2	–	–	–	–
CCOC(=O)c1c(NC(=O)CN2CCCCCC2)sc2c1CCCCC2	–	–	–	–	·	·
Cc1ccc(NS(=O)(=O)c2cc(C(=O)O)cc(C)c2C)cc1	–	–	–	–	·	·
COc1ccc(-c2cncc(-c3cc(N4CCN(CCO)CC4)nc(C)n3)c2)cc1	–	7.1	–	–	–	–
